mcGAS inh: cyclic GMP-AMP synthase inhibitors, mouse, primary biochemical chemiluminescence | 0.15% of 160,000 active | inhibition, % at 12.5 µM | AID 1259399, 2018 | Q8C6L5 | recombinant cGAS, Kinase-Glo ATP depletion luminescence;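 further: 0% = negative control wells and 100% = reference inhibitor with no enzyme activity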
hcGAS lum: Primary biochemical luminescence assay for human cyclic GMP-AMP synthase inhibitors. AID 1259398, 2018. 0.081% of 290,000 active. recombinant h-cGAS, ATP depletion, Kinase-Glo luminescence. inhibition, % at 12.5 µM. Q8N884;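 further: 0% = vehicle reaction and 100% = reaction without DNA for no activity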
Target sequence (Q8N884 whole entry, looked up): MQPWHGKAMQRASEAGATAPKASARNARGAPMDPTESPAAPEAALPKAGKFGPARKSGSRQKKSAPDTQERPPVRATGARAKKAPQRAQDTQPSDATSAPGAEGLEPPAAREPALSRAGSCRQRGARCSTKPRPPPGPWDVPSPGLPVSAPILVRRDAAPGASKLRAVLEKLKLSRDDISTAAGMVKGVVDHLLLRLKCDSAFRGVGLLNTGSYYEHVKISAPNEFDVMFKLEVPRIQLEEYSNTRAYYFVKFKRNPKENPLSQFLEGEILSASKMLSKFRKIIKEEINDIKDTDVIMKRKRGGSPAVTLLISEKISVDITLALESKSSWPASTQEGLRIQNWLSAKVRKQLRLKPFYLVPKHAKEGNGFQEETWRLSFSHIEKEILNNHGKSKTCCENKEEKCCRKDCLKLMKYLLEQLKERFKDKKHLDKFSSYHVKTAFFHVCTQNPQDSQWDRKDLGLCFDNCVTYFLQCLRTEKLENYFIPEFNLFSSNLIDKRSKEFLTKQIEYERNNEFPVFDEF
NPYLR7 ag: agonists of mosquito NPYLR7 receptor, primary screen, cell-based, Aedes aegypti, calcium fluorescence, mosquito biting behavior. Aedes aegypti neuropeptide Y-like receptor 7 (NPYLR7). HEK293T NPYLR7/Galpha15, GCaMP6s calcium fluorescence. activation, % at 10 µM. 0.15% of 270,000 active. AID 1259423, 2018; in the data active means activation above about 40%;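 further: 0% = vehicle and 100% = reference agonist at the receptor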
An asterisk follows results filed as active; x = not tested or not shown; + = active, no number; ! = not active in a repeat. A selection: hits, their analogues and other compounds. The true share with any hit is near 0.3%. Unless noted, no stated cut-off is given here; in the data, active means inhibition above about 40%; inactive means the rest.

SMILES	mcGAS inh	hcGAS lum	NPYLR7 ag
COc1cc(/C=C2\C(=N)N3N=CSC3=NC2=O)cc(Br)c1OC(=O)c1ccco1	x	6	49*
COC(C)C(=O)Nc1cc(-c2ccccc2Br)[nH]n1 (configuration not stated)	x	-5	-8
O[C@@H]1CN(Cc2ccc3c(c2)OCO3)CC[C@H]1c1ccc2c(c1)OCO2	x	-3	2
CN1CCCC1CCNc1nccc(CCC(F)(F)F)n1 (configuration not stated)	-12	-8	-1
O=C(NCC1CCCO1)c1cc2nc(-c3ccc(Cl)c(Cl)c3)cc(C(F)(F)F)n2n1 (configuration not stated)	4	4	4
CN(C)c1ccc(/C=C2/C(=O)NC(=O)N(Cc3ccccc3)C2=O)cc1	-3	11	5
O=C(O)C1=CC(=C(c2ccc(O)c(C(=O)O)c2)c2ccc(O)c(C(=O)O)c2)C=CC1=O	106*	80*	-3
O=C(Nc1cccc(C(F)(F)F)c1)Nc1nn(Cc2ccc(C(F)(F)F)cc2)c2ccccc12	-5	-7	10
CCN1C(=O)/C(=C\c2ccc(-c3ccccc3C(=O)O)o2)N(CC)C1=S	-8	-7	-1
COc1ccc(N=Cc2c(O)n(-c3ccccc3)c(=O)c3ccccc23)c(OC)c1	-6	-5	-3
COc1cccc(C(=O)Oc2ccc3c(c2)O/C(=C\c2ccc(C)o2)C3=O)c1	-1	0	-6
O=C(NC(c1ccccc1)c1cnccn1)C1CCN(CCOc2ccc(Cl)cc2)CC1 (configuration not stated)	-3	1	2
C=CCOc1ccc(C=C2COc3ccccc3C2=O)cc1OC	46*	-3	3
O=C(NCCC(=O)N1C[C@H](O)[C@@H](N2CCCC2)C1)c1ccc(F)cc1	-10	0	4
CCCNc1nc2ccccn2c(=O)c1C=C1SC(=S)N(CC(C)C)C1=O	x	-13	2
CC(=O)NN1C(=O)/C(=C\c2ccc(O)cc2)SC1=S	-8	-8	81*
N#CC(=Cc1c(F)c(F)c(F)c(F)c1F)c1ccccn1	-4	-1	99*
CN1CCc2c(sc(NC(=O)CN3C(=O)c4ccccc4C3=O)c2-c2nc3ccccc3s2)C1	-6	0	2
Cc1ccc(NC2C=CS(=O)(=O)C2)cc1C (configuration not stated)	-3	-3	110*
N#CC1C(=N)Oc2cc(O)ccc2C1c1cccs1 (configuration not stated)	-1	-4	11
Cc1cccc2[nH]c(CCNC(=O)c3cc(C(C)C)on3)nc12	-9	73*	4
COCc1cc(C)nc(NN=Cc2ccc(-c3ccc(Br)cc3)o2)c1C#N	1	2	-25
CC(C)=CCc1c2c(c(O)c3c(=O)c(O)c(-c4ccccc4)oc13)C=CC(C)(C)O2	-3	0	-4
CCCN1CCN(c2nc3c(c(=O)[nH]c(=O)n3C)n2Cc2ccc(Cl)c(Cl)c2)CC1	x	-9	1
COc1cc(NS(=O)(=O)NCc2ccccc2)cc(OC)c1	x	-5	6
SMILES	mcGAS inh	hcGAS lum	NPYLR7 ag
CCOc1cc(/C=C2/C(=N)N3C=CSC3=NC2=O)cc(Br)c1OC(=O)c1ccco1	5	-1	-1
Cc1ccc(N(CCC#N)C(=O)CN2CCCc3ccccc32)cc1C	-17	-6	22
COc1nn(Cc2ccc(Br)cc2)cc1[N+](=O)[O-]	x	-1	2
Cc1ccc(CN(Cc2ccccc2)C(=O)CNC(C)C)s1	-6	-6	-7
COc1ccc(OC)c(N2CCN(C(=O)C3CCCC3)C(C)C2=O)c1 (configuration not stated)	x	-4	1
N#CC(=Cc1ccc(OC(F)F)cc1)C(=O)O	49*	-2	0
S=c1[nH]nc(-c2cc(-c3cccs3)nc3ccccc23)o1	x	77*	-1
CCN1CCN(C2=CC3=CC(=C(C#N)C#N)CCC3CC2)CC1 (configuration not stated)	-3	-9	+
CCC(=O)Nc1sc2c(c1-c1nc3ccccc3s1)CCN(CC)C2	100*	73*	28
COc1cc(CNCCC(C)C)cc(OC)c1	x	-3	28
COC(=O)c1ccc2c(c1C)NC(c1ccc([N+](=O)[O-])cc1)C1CC=CC21 (configuration not stated)	-1	-1	-2
Cc1cc(-n2c(C)cc(C(=O)Cn3cnc4c3c(=O)n(C)c(=O)n4C)c2C)no1	x	-6	-6
COc1ccc(-c2cccc(-c3ccc(NC(=O)c4c(F)cccc4F)cc3)n2)cc1	-4	-2	1
Nc1ccc(/C=C/c2nc3ccccc3o2)cc1	-2	-1	2
CCCCNc1ccc(NCCCC)c2c1C(=O)c1ccccc1C2=O	-7	-12	0
CCOC(=O)C(=O)N1CCN(CC(OCc2cccc(C)c2)c2ccc(Cl)cc2)CC1 (configuration not stated)	-7	-9	6
O=C1NC(=S)NC(=O)C1=Cc1ccc(-c2cc([N+](=O)[O-])ccc2O)o1	42*	51*	-16
O=C(O)c1ccc([C@@H]2Nc3ccc(I)cc3[C@@H]3C=CC[C@@H]32)cc1	71*	28	10
COc1cc(C)c2c(c1C=O)Oc1c(c(C)c(O)c3c1C(O)OC3=O)OC2=O (configuration not stated)	41*	70*	-13
C[C@H]1O[C@H](O[C@@H]2[C@@H](O[C@H]3CC[C@@]4(C)C(CC[C@]5(C)C4CC=C4[C@@H]6CC(C)(C)CC[C@]6(C(=O)O)CC[C@]45C)[C@]3(C)CO)OC[C@@H](O)[C@H]2O)[C@@H](O)[C@H](O)[C@@H]1O (some centres not stated)	x	1	53*
CN1CCC(=C2c3ccccc3C=Cc3ccccc32)CC1	-4	-1	-5
O=C(O)c1ccc(C2Nc3c(F)cc(F)cc3C3C=CCC32)cc1 (configuration not stated)	x	6	18
O=C(N=Nc1c(O)[nH]c2ccc(Br)cc12)c1ccccc1O	-3	3	11
Cc1cc(C(=O)NCCc2ccccc2)n2nc(C(C)(C)C)cc2n1	-5	-6	18
N#CC(c1ccccc1)N1CCN(C(=O)C=Cc2ccc3c(c2)OCO3)CC1 (configuration not stated)	-6	-5	0
SMILES	mcGAS inh	hcGAS lum	NPYLR7 ag
COc1cc(C=C2N=C(c3ccc4c(c3)OCO4)OC2=O)cc2c1OCCO2	x	-4	97*
O=C1NC(=S)N(c2ccc3ccccc3c2)C(=O)/C1=C/c1ccc(-c2cccc(C(=O)O)c2)o1	81*	56*	4
O=c1cc(-c2ccccc2)[nH]n1-c1nc2ccccc2s1	30	55*	-7
O=c1ccc(-c2ccco2)nn1CCNS(=O)(=O)c1cc(C(F)(F)F)ccc1Cl	-8	6	2
O=C(O)CN1C(=O)/C(=C\c2cc([N+](=O)[O-])cc(Br)c2O)SC1=S	67*	51*	81*
CSc1nnc2c(n1)OC(c1ccc(Br)cc1)Nc1ccccc1-2 (configuration not stated)	5	-10	2
C[C@H](C(=O)NCc1nccs1)N1Cc2ccc(-c3ccc(C#N)cc3)nc2C1=O	-7	-6	9
Cc1csc(N2C(=N)SCC2=O)n1	5	42*	8
O=C1C=CC(=NC(=NS(=O)(=O)c2ccccc2)c2ccccc2)C=C1Cl	-3	-4	-2
NS(=O)(=O)c1cc(F)cc(NC(=O)c2ccc(C(F)(F)F)cc2)c1	x	7	0
CNc1cc(-c2ccc(CN3CCCCC3)cn2)c2cc[nH]c2n1	-6	60*	21
CC(C)N1C(=O)C(=Cc2ccc(O)cc2)SC1=S	-8	-8	5
O=C(Nc1cc(-n2cccc2)ccc1F)c1n[nH]c(=O)c2ccccc12	x	2	-1
